Results filed as inconclusive are left out. The source made the active and inactive calls. The calls were made as follows: active = hit-call score of the fitted dose curve at least 0.9, where 1 is the maximum; inconclusive = response in the unintended direction; inactive = score below 0.9.
System: not listed separately
Experiment: CCTE_Simmons_CellTiterGLO_HEK293T: Viability Assessment in CCTE's Assays for Thyroperoxidase (TPO) Inhibition, Simmons Lab (AID 2283665);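 as to AC50: cells exposed to compound for 24 h before readout; actives reduce ATP signal below DMSO vehicle meaning cytotoxicity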
How it was run: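 ATP depletion measured in HEK293T cells after 24 h dosing (8 concentrations, 5 nM–87.5 uM final; DMSO 0.5%) using CellTiter-Glo luminescence; curves fit for loss of signal against DMSO baseline.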

SMILES | AC50 | outcome
CC1(C(=O)Nc2ccc(O)c(Cl)c2Cl)CCCCC1 | 82.2 µM (active) | 
CCOP(=O)(SC(C)CC)N1CCSC1=O (stereo unspecified) |  | inactive
C=C(C)[C@H]1Cc2c(ccc3c2O[C@@H]2COc4cc(OC)c(OC)cc4[C@@H]2C3=O)O1 |  | inactive
S=C1NCCN1 |  | inactive
CCOP(=S)(OCC)Oc1ccc2c(C)c(Cl)c(=O)oc2c1 |  | inactive

System: not listed separately
Experiment: Tanguay_ZF_120hpf_TR_legacy: (Legacy) Oregon State University Tanguay Lab 120 Hour Post-fertilization zebrafish Assay for Touch Response (AID 2283667)
How it was run: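 Binary touch-response call at 120 hpf, analysed as gain of signal versus DMSO baseline. Wild-type 5D larvae, static exposure at 28C, 0.64% DMSO final; 5uM trimethyltin chloride as positive control.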

SMILES | outcome | AC50
CCc1cnc(C2=NC(C)(C(C)C)C(=O)N2)c(C(=O)O)c1 (stereo unspecified) | inactive | 
COP(=O)(OC)C(O)C(Cl)(Cl)Cl (stereo unspecified) | inactive | 
COc1ccc(C(=CC(=O)N2CCOCC2)c2ccc(Cl)cc2)cc1OC |  | 42.4 µM (active)
CNC(=O)ON=C(SC)C(=O)N(C)C | inactive | 
CC(=NC#N)N(C)Cc1ccc(Cl)nc1 | inactive | 
O=[N+]([O-])c1cc(C(F)(F)F)c(Cl)c([N+](=O)[O-])c1Nc1ncc(C(F)(F)F)cc1Cl | inactive | 
CCCCOC(=O)c1ccccc1C(=O)O | inactive | 
COc1cc(OC)nc(Sc2cccc(Cl)c2C(=O)O)n1 | inactive | 
CCc1cccc(CC)c1N(COC)C(=O)CCl | inactive | 

Read-out: organic anion transporter (SLCO1B1), SLCO1B1 (gene 10599)
Experiment: CLD_SLCO1B1_6hr: CellzDirect (CLD) Gene Expression Assay for organic anion transporter (SLCO1B1) at 6 hours (AID 2283668);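 also: active means mRNA induction above DMSO baseline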
How it was run: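 SLCO1B1 mRNA induction measured 6 h after dosing by quantitative nuclease protection with chemiluminescent read-out, in human primary hepatocyte cultures given chemicals at several concentrations (vehicle 0.2% DMSO). Increase over DMSO baseline fitted; morphology-based cytotoxicity annotated yes/no.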

SMILES | outcome
CCc1cnc(C2=NC(C)(C(C)C)C(=O)N2)c(C(=O)O)c1 (stereo unspecified) | inactive
COP(=O)(OC)C(O)C(Cl)(Cl)Cl (stereo unspecified) | inactive
CCOP(=O)(SC(C)CC)N1CCSC1=O (stereo unspecified) | inactive
COc1ccc(C(=CC(=O)N2CCOCC2)c2ccc(Cl)cc2)cc1OC | inactive
CNC(=O)ON=C(SC)C(=O)N(C)C | inactive
CC(=NC#N)N(C)Cc1ccc(Cl)nc1 | inactive
COP(=O)(OC)OC(Br)C(Cl)(Cl)Br (stereo unspecified) | inactive
O=[N+]([O-])c1cc(C(F)(F)F)c(Cl)c([N+](=O)[O-])c1Nc1ncc(C(F)(F)F)cc1Cl | inactive
CCCCOC(=O)c1ccccc1C(=O)O | inactive
C=C(C)[C@H]1Cc2c(ccc3c2O[C@@H]2COc4cc(OC)c(OC)cc4[C@@H]2C3=O)O1 | inactive
CCCOc1nn(C(=O)NS(=O)(=O)c2ccccc2C(=O)OC)c(=O)n1C | inactive
CCc1cccc(CC)c1N(COC)C(=O)CCl | inactive
S=C1NCCN1 | inactive
CON=C(C(=O)OC)c1ccccc1CON=C(C)c1cccc(C(F)(F)F)c1 | inactive

Read-out: sulfotransferase (SULT2A), SULT2A1 (gene 6822)
Experiment: CLD_SULT2A_6hr: CellzDirect (CLD) Gene Expression Assay for sulfotransferase (SULT2A) at 6 hours (AID 2283669);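 also: hits raise transcript level above the DMSO vehicle baseline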
How it was run: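 Measured 6 h after dosing, SULT2A1 mRNA in human hepatocyte lysates was quantified by S1 nuclease protection with chemiluminescent detection. Increases fitted against 0.2% DMSO vehicle baseline; phase-contrast cytotoxicity recorded yes/no.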

SMILES | outcome
CC(C)[C@H](C(=O)O[C@H](C#N)c1cccc(Oc2ccccc2)c1)c1ccc(Cl)cc1 | inactive
C=C(C)[C@H]1Cc2c(ccc3c2O[C@@H]2COc4cc(OC)c(OC)cc4[C@@H]2C3=O)O1 | inactive
CCOP(=S)(OCC)Oc1ccc2c(C)c(Cl)c(=O)oc2c1 | inactive
